From ChEMBL document CHEMBL4513216, “Probing the Open Global Health Chemical Diversity Library for Multistage-Active Starting Points for Next-Generation Antimalarials” (ACS Infect Dis, 2020)
Screen size: about 68,000 compounds; about 2,700 (4%) showed an effect of 50% or more. The entries come from a sample that favours strong results as a whole.

Test system: Plasmodium berghei
Assay: Screen against P. berghei liver stage (PbLuc), transformed with Luciferase, at 2uM
Format: functional, HepG2
Conditions: tested at 2 uM

SMILES | INHIBITION
COCc1csc(NC(=O)NCc2ccccn2)n1 | -4.91%
CC1CCN(C(=O)[C@H]2CC[C@@H]3[C@@H](CCN3Cc3nccs3)O2)CC1 | 53.46%
O=C(NCC(=O)N1CCN(c2ccccc2)CC1)c1sccc1C1CC1 | -31.42%
O=C(c1cccnc1O)N(CCO)Cc1cc(Br)ccc1F | 52.89%
COCC1CN(C(=O)Nc2cc(Cl)cc(Cl)c2)CCO1 (stereo unspecified) | 13.12%
COc1cccc(-c2n[nH]cc2CNC2CCN(C3CC3)CC2)c1 | -13.89%
Cc1cc(C)n(CC2CCCCN2CC(=O)NC2CCOCC2)n1 (stereo unspecified) | 27.5%
CNC(=O)COc1cccc(CNC(=O)c2c(C)noc2C)c1 | 24.36%
CCN(CC)Cc1ccc(C(=O)N2CCN(CC(C)O)CC2)o1 (stereo unspecified) | 21.12%
Cc1noc(C)c1CNCC1COCc2c(-c3ccoc3)nnn2C1 (stereo unspecified) | 22.84%
CCN(C(=O)c1cc2c([nH]c1=O)CCCC2=O)C1CCCCC1 | -58.06%
COc1ccc(C[C@H]2CN(C3CCOCC3)CC[C@@H]2OCC2CC2)cc1 | 21.06%
CC(C)c1nc(C2CCCN2C(=O)c2ccc(N(C)C)nn2)no1 (stereo unspecified) | -9.66%
CC(O)CN1CCN(Cc2coc(-c3ccccc3Cl)n2)CC1 (stereo unspecified) | -7.16%
CC(=O)N1CCc2nc(N3CCCC3)nc(C)c2C1 | 15.57%
COc1ccccc1Nc1nc2c(s1)C(=O)CN(C(=O)CC(C)C)C2 | 2.6%
CCOCC1CN(Cc2ccncc2)Cc2nn(C)cc21 (stereo unspecified) | 7.26%
CC(C)n1ccc(C(=O)NCC(O)c2c(Cl)cccc2Cl)n1 (stereo unspecified) | -6.2%
CC(C)c1cccc(S(=O)(=O)NCCCN2CCC(O)CC2)c1 | -13.21%
Cn1c(N2CC[C@H](O)C2)nc2cc(C(N)=O)ccc21 | 26.7%
CN(C)Cc1cccc(C(=O)N2CCCC(n3cncn3)C2)c1 (stereo unspecified) | 21.39%
O=C(NCc1ccco1)[C@H]1C[C@@H]2CCN(c3nncs3)C[C@H]2O1 | -2.66%

SMILES | INHIBITION
CC(=O)Nc1nc(C(=O)N2CCCC(n3nc(C)cc3C)C2)cs1 (stereo unspecified) | -45.23%
NC(=O)c1cc2c(nc1CC1CCCCO1)CCC2 (stereo unspecified) | 38.83%
Cc1nc(N2CCN(C(=O)c3ccncc3)CC2)c2c(n1)c(C)nn2C | 4.87%
O=C(C1CCCC1)N1CC2(CCN(C3COC3)CC2)Cc2ccccc21 | -3.1%
CC(C)CS(=O)(=O)N1C[C@@H]2C[C@H](C(=O)N3CCN(C)CC3)[C@H](C1)O2 | -26.46%
CC(C)(Oc1ccc(F)cc1)C(=O)NCc1ccco1 | 58.14%
O=C(Cn1cc(C(=O)O)ccc1=O)NCc1ccc(F)c(Cl)c1 | 11.14%
Cc1cc(C)nc(NC2CCOC3(CCCC3)C2)n1 (stereo unspecified) | 10.23%
Cc1cc2ccccc2n1CCC(=O)NCCS(C)(=O)=O | -67.22%
CCS(=O)(=O)N1CCc2ccc(NC(=O)Nc3cccc(F)c3)cc21 | 78.93%
CN(Cc1ccco1)C[C@H]1OC[C@@H]2CCN(Cc3ccsc3)C[C@@H]21 | 22.89%
CCc1n[nH]c(C2CN(C(=O)c3cc4c(s3)CCCC4)CCO2)n1 (stereo unspecified) | 20.28%
O=C(NCCCc1nc(=O)[nH][nH]1)c1ccc(Cl)cn1 | 43.28%
O=S(=O)(C1CC1)N1CCc2onc(COc3ccccn3)c2C1 | 16.03%
c1cncc(COCc2nnc3n2CCN(Cc2ccco2)C3)c1 | -8.22%
CN(C)CC(=O)N1Cc2ncn(C)c2C(COCC2CCOCC2)C1 (stereo unspecified) | 6.8%
Cc1nnsc1CN(C)Cc1ccc(C(=O)Nc2sccc2C#N)cc1 | 67.28%
FC(F)(F)c1ccc2nc([C@H]3CCN(C4CCC4)C3)[nH]c2c1 | 2.22%
Cc1c(C(=O)NCCC(=O)N2CCOCC2)sc2ccc(F)cc12 | -6.64%
Cc1noc(C)c1CNC(=O)C(C)Oc1ccccc1F (stereo unspecified) | -23.17%
COc1ccc(CNCC2CCN(CC(C)O)CC2)c2ccccc12 (stereo unspecified) | 7.54%
COc1ccc(CC(=O)NCCCc2nnc3nc(C)cc(C)n23)cc1 | 0.54%

SMILES | INHIBITION
CCN(Cc1nc2c(cnn2C)c(=O)[nH]1)c1ccccc1C | -16.3%
Cc1nc(C(=O)N2CCN(c3ccc(Cl)c(Cl)c3)CC2)cs1 | 23.19%
Cc1occc1CNC(=O)C1(C)CCCN(C(=O)c2ccccc2)C1 (stereo unspecified) | 52.08%
NC1CCc2c(ccc(=O)n2CC2CC2)C1 (stereo unspecified) | 24.86%
COc1cccc(OCC2CCCN(C(=O)Cc3cccc(O)c3)C2)c1 (stereo unspecified) | 79.21%
CC(C)=CCC1(C(=O)O)CCCN(CCC(=O)NC2CC2)C1 (stereo unspecified) | 9.43%
Cc1nc(CN2CCC(C(=O)O)(n3ccc(C(C)C)n3)CC2)co1 | 53.55%
CCc1ccc(CNc2ccccc2CN2CCC(O)CC2)o1 | -10.29%
Cn1ccnc1CN1CCC2(CC(=O)N(c3ccccn3)C2)C1 (stereo unspecified) | 44.46%
COc1ccccc1C1(CNc2ncc(S(N)(=O)=O)s2)CC1 | 7.67%
CC(C)CN(CC(O)c1ccc(F)cc1)C(=O)c1cc[nH]n1 (stereo unspecified) | 10.91%
CCc1cnc(N2CC[C@H]3[C@@H]2CCC(=O)N3CC2CCOCC2)nc1 | 8.37%
Cc1nc(CC(=O)N2CCCC2Cn2cccn2)cs1 (stereo unspecified) | 34.53%
CCOc1ccc(S(=O)(=O)N(CCOC)Cc2ccncc2)cc1F | 60.35%
COc1ccc(Cn2cc(C(=O)N(C)Cc3cnccn3)nn2)cc1 | -21.09%
Cc1nccc([C@@H]2C[C@@H]3CCN(S(C)(=O)=O)C[C@H]3O2)n1 | 26.65%
CS(=O)(=O)N1CCCCC12CCCN(Cc1nccs1)C2 (stereo unspecified) | -14.74%
O=C(CCC1CCCC1)NCCn1nc(C2CCNC2)c2cccnc21 (stereo unspecified) | 34.24%
CC(C)COC(C)C(=O)NCCNC(=O)C(C)C (stereo unspecified) | 31.96%
O=C(O)c1ccnc(-c2ccnc(COc3ccccc3Cl)n2)c1 | 17.2%
CC(NC(=O)N(C)Cc1cccc(OC(F)F)c1)c1nncn1C (stereo unspecified) | 59.03%
Cc1cccc2c1ccn2CC(=O)NC[C@@H]1CCCN2CCCC[C@H]12 | -7.52%
